According to PubChem BioAssay AID1347420 (Sanford-Burnham Center for Chemical Genomics, 2020):
Screen size: about 1,300 compounds; about 980 (75%) were called active. Roughly 4% stayed inconclusive and do not appear here. This is one part of the list. Unmarked numbers belong to inactive results.

Each compound was assayed against Sulfhydryl oxidase 1 (Homo sapiens) (UniProt O00391) (assay: inhibition of human sulfhydryl oxidase QSOX1 – biochemical, HyperBlu H2O2 luminescence, HTS, primary screen (AID 1347420; note: values above 100% were filed as inconclusive)). Settings: recombinant QSOX1, HyperBlu H2O2 luminescence; at 12.5 µM; hits give high values; active = any value above zero.
Sequence of Sulfhydryl oxidase 1 (Homo sapiens) (O00391 whole entry, looked up): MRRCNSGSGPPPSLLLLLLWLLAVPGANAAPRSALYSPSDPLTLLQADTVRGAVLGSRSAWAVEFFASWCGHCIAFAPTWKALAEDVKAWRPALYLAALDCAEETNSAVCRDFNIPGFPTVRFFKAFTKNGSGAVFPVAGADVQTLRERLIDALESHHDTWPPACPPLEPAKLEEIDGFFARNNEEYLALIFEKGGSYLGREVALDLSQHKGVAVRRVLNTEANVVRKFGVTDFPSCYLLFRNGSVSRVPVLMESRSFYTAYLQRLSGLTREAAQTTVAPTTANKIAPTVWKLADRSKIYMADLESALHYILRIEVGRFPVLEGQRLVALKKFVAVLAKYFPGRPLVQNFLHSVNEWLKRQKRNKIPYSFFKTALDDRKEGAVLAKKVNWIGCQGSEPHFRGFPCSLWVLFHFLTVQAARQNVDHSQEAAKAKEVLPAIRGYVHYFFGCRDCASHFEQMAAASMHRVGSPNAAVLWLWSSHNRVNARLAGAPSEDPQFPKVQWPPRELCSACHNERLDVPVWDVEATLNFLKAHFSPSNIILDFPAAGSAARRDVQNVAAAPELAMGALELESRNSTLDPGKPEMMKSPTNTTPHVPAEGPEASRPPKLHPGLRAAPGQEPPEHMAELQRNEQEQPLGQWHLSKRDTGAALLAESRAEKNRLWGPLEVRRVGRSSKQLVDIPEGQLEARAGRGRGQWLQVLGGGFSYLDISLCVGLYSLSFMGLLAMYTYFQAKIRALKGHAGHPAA
In the case of `CC1=NS(=O)(=O)c2cc(Cl)ccc2N1`, the inhibition is reported as 34.8% (active).
For `COCC(=O)O[C@]1(CCN(C)CCCc2nc3ccccc3[nH]2)CCc2cc(F)ccc2[C@@H]1C(C)C`, the inhibition was 2.9% (active).
For `NCCS`, the inhibition was 28.5% (active).
Work on `NCCCCNCCCN` yielded an inhibition of -8.3%.
In the case of `CC(C)NCC(O)COc1ccc(COCCOC(C)C)cc1` (centres undefined), the inhibition is reported as -12.7%.
In the case of `COC(=O)C(N)Cc1ccc(Cl)cc1` (centres undefined), the inhibition is reported as -8.3%.
With `O=c1onc2n1-c1cc(Br)ccc1OC2` the inhibition was 5.7% (active).
In the case of `COc1ccc(NC(=O)/C=C/c2ccc(Cl)cc2)cc1`, the inhibition is reported as 18% (active).
`CCCn1c(=O)c(C)cn2nc(N)nc12` was tested, and the inhibition was 12.2% (active).
`Cc1cnc(NC(=O)C2=C(O)c3ccccc3S(=O)(=O)N2C)s1` was tested, and the inhibition was 44.2% (active).
For `Nc1nc2[nH]c(=O)cnc2c(=O)[nH]1`, the inhibition was -15.8%.
In the case of `COc1cc2nc(N3CCN(C(=O)c4ccco4)CC3)nc(N)c2cc1OC`, the inhibition is reported as 5.9% (active).
`CC1COc2c(N3CCN(C)CC3)c(F)cc3c(=O)c(C(=O)O)cn1c23` (centres undefined) was tested, and the inhibition was 5.3% (active).
Compound `CC(C)NC[C@H](O)COc1ccc(CC(N)=O)cc1` has an inhibition of -4.6%.
With `CCCCCCCCCCCCCCCCCCOC[C@H](COP(=O)([O-])OCC[N+](C)(C)C)OC` the inhibition was -5.6%.
For `NC(=O)c1cnccn1`, the inhibition was 6.1% (active).
With `Cn1c(=O)c2[nH]cnc2n(C)c1=O` the inhibition was 20.2% (active).
`[N-]=[N+]=Nc1ccc(C(=O)CSC[C@H](NC(=O)CC[C@H](N)C(=O)O)C(=O)NCC(=O)O)cc1` was tested, and the inhibition was 19.5% (active).
In the case of `Cn1c(=O)c2[nH]c(C3CCCC3)nc2n(C)c1=O`, the inhibition is reported as 7.5% (active).
With `Cc1cccc(C)c1NC(=O)C(C)N` (centres undefined) the inhibition was 17.2% (active).
`CCN(CC)CC(=O)Nc1c(C)cccc1C` was tested, and the inhibition was 6.5% (active).
With `CN(C)CCOC(C)(c1ccccc1)c1ccccn1` (centres undefined) the inhibition was 6.5% (active).
For `COc1ccc(CCN(C)CCc2ccc(OC)c(OC)c2)cc1OC`, the inhibition was 8% (active).
In the case of `CN1CCc2ccccc2Cc2[nH]c3ccccc3c2CC1`, the inhibition is reported as 51.2% (active).
With `CC(=O)OCC1=C(C(=O)O)N2C(=O)[C@@H](NC(=O)Cc3cccs3)[C@H]2SC1` the inhibition was 11.8% (active).
`CCNc1nc2c(ncn2[C@H]2C[C@H](O)[C@@H](CO)O2)c(=O)[nH]1` showed an inhibition of -2.5%.
In the case of `Nc1nc(SCc2ccc([N+](=O)[O-])cc2)c2ncn([C@@H]3O[C@H](CO)[C@H](O)C3O)c2n1` (some centres undefined), the inhibition is reported as 33.7% (active).
For `O=C(O)C1=CCNCC1`, the inhibition was 0.2% (active).
`CCCC(C(=O)OCCN(CC)CC)(c1ccccc1)c1ccccc1` was tested, and the inhibition was 6.2% (active).
`COC(=O)[C@H]1[C@H]2C[C@@H]3c4[nH]c5cc(OC)ccc5c4CCN3C[C@H]2C[C@@H](OC(=O)c2cc(OC)c(OC)c(OC)c2)[C@@H]1OC` was tested, and the inhibition was 33% (active).
For `CC(C)C[C@H](NC(=O)C1OC1C(=O)O)C(=O)NCCCCN=C(N)N` (some centres undefined), the inhibition was -7.9%.
With `CC1=C(CC(=O)O)c2cc(F)ccc2/C1=C\c1ccc(S(C)(=O)=O)cc1` the inhibition was 13.7% (active).
With `COc1cccc(OC)c1OCCNCC1CSc2ccccc2O1` (centres undefined) the inhibition was -4.6%.
In the case of `NC(=O)c1ncn([C@@H]2O[C@H](CO)[C@@H](O)[C@H]2O)c1O`, the inhibition is reported as 9.1% (active).
For `CN1CCN(c2nc3cc(C(F)(F)F)ccc3n3cccc23)CC1`, the inhibition was 12.2% (active).
With `C=C[C@H]1CN2CC[C@@H]1C[C@@H]2[C@H](O)c1ccnc2ccc(OC)cc12` the inhibition was 4.7% (active).
`Cc1ccc(Cl)c(Nc2ccccc2C(=O)O)c1Cl` was tested, and the inhibition was 7.8% (active).
With `CCN(CC)CCOC(=O)c1cc(Cl)c(N)cc1OC` the inhibition was 7.6% (active).
For `CCCn1cnc2c1c(=O)n(CCCCC(C)=O)c(=O)n2C`, the inhibition was 5.2% (active).
`O=c1[nH]c(=O)n([C@H]2C[C@H](O)[C@@H](CO)O2)cc1/C=C/Br` was tested, and the inhibition was 11.6% (active).
For `CSc1nc(N)c2ncn([C@@H]3O[C+](COP(=O)([O-])OP(=O)(O)O)[C@H](O)C3O)c2n1` (some centres undefined), the inhibition was 26.4% (active).
With `COc1ccc(/C=C2\COc3ccc(C)cc3C2=O)cc1O` the inhibition was 75.9% (active).
With `CNCCNS(=O)(=O)c1cccc2cnccc12` the inhibition was 3.8% (active).
For `NC1CCN(c2cccc(Cl)n2)CC1`, the inhibition was 4.2% (active).
`CCOC(=O)c1ncn2c1CN(C)C(=O)c1cc(F)ccc1-2` was tested, and the inhibition was 11.8% (active).
For `COC(=O)C1=C(C)NC(C)=C(C(=O)OC)C1c1ccccc1[N+](=O)[O-]`, the inhibition was 54.9% (active).
`Cc1[nH]c(=O)c(C#N)cc1-c1ccc2nccn2c1` was tested, and the inhibition was 1% (active).
In the case of `CC12C(=O)OC(=O)C1(C)C1CCC2O1` (centres undefined), the inhibition is reported as 1.8% (active).
For `CCCCCCCCCCCCCCSCC(=O)O`, the inhibition was 9.4% (active).
`C[C@H](NC(CCc1ccccc1)C(=O)O)C(=O)N1CCC[C@H]1C(=O)O` (some centres undefined) was tested, and the inhibition was -5.7%.
With `CNC(=O)Oc1ccc2c(c1)[C@]1(C)CCN(C)[C@@H]1N2C` the inhibition was 17.7% (active).
`C/C(=C\c1ccc(C(=O)O)cc1)c1ccc2c(c1)C(C)(C)CCC2(C)C` was tested, and the inhibition was 5.8% (active).
For `CCc1c(C(=O)NCCc2ccc(N3CCCCC3)cc2)[nH]c2ccc(Cl)cc12`, the inhibition was 13.2% (active).
In the case of `CCCC[C@@]1(C2CCCC2)Cc2cc(OCC(=O)O)c(Cl)c(Cl)c2C1=O`, the inhibition is reported as 25.1% (active).
`c1cnc2c(c1)ccc1cccnc12` was tested, and the inhibition was 9.8% (active).
With `C[C@H]1c2cccc(O)c2C(O)=C2C(=O)[C@]3(O)C(O)=C(C(N)=O)C(=O)[C@@H](N(C)C)[C@@H]3[C@@H](O)[C@@H]21` the inhibition was 39.9% (active).
For `C[N+](C)(C)CCOP(=O)(O)OP(=O)([O-])OC[C@H]1O[C@@H](n2ccc(N)nc2=O)C(O)[C@H]1O` (some centres undefined), the inhibition was 20.6% (active).
In the case of `COc1ccc2[nH]cc(CCNC(C)=O)c2c1`, the inhibition is reported as 15.6% (active).
Compound `COc1ccc(NC=O)c(C(=O)CCNC(C)=O)c1` has an inhibition of -9.8%.
`Cc1ccc(=O)n(-c2ccccc2)c1` was tested, and the inhibition was 2.4% (active).
With `CC1CCN(CC[C@H]2CCCN2S(=O)(=O)c2cccc(O)c2)CC1` the inhibition was 2.8% (active).
For `O=c1cc(N2CCOCC2)oc2c(-c3ccccc3)cccc12`, the inhibition was 4.6% (active).
In the case of `Cc1ccccc1N1C(=O)c2cc(S(N)(=O)=O)c(Cl)cc2NC1C` (centres undefined), the inhibition is reported as 9.2% (active).
In the case of `CCOC(=O)[C@H](CCc1ccccc1)N[C@@H](C)C(=O)N1[C@H](C(=O)O)C[C@H]2CCCC[C@@H]21`, the inhibition is reported as 12.1% (active).
`OCc1cc(C(O)CNCCCCCCOCCCCc2ccccc2)ccc1O` (centres undefined) was tested, and the inhibition was 34.4% (active).
`N[C@@H](Cc1c[nH]c2ccccc12)C(=O)O` was tested, and the inhibition was 3.4% (active).
In the case of `O=C1NCc2c1c1c3ccccc3[nH]c1c1[nH]c3ccccc3c21`, the inhibition is reported as 13.3% (active).
For `NS(=O)(=O)c1cc2c(cc1Cl)NC(C1CC3C=CC1C3)NS2(=O)=O` (centres undefined), the inhibition was 44.4% (active).
With `CN(C)C(=O)n1nnnc1Cc1ccc(-c2ccccc2)cc1` the inhibition was 2.4% (active).
`CCCC(=O)NCCc1c2n(c3ccc(OC)cc13)CCCc1ccccc1-2` was tested, and the inhibition was 50.8% (active).
For `COc1ccccc1N1CCN(CCN2C(=O)CC3(CCCC3)CC2=O)CC1`, the inhibition was 61.3% (active).
`OC(CCN1CCCCC1)(c1ccccc1)C1CCCCC1` (centres undefined) was tested, and the inhibition was -1.3%.
In the case of `C=CCN1CCc2c(cc(O)c(O)c2Cl)C(c2ccccc2)C1` (centres undefined), the inhibition is reported as 84.4% (active).
`CCC1C(=O)OCC1Cc1cncn1C` (centres undefined) showed an inhibition of -0.2%.
For `Cc1nc2ccccn2c(=O)c1CCN1CCC(C(=O)c2ccc(F)cc2)CC1`, the inhibition was 5.5% (active).
In the case of `Nc1ncnc2c1c(-c1ccc(Oc3ccccc3)cc1)cn2C1CCCC1`, the inhibition is reported as 7.6% (active).
In the case of `O=C(/C=C/c1ccc(O)cc1)c1ccc(O)cc1O`, the inhibition is reported as 58.4% (active).
`CC(=O)[C@@]1(O)CC[C@H]2[C@@H]3CCC4=CC(=O)CC[C@]4(C)[C@H]3CC[C@@]21C` was tested, and the inhibition was 0.7% (active).
`O=C1OC(=O)C2C3CCC(O3)C12` (centres undefined) was tested, and the inhibition was 9.8% (active).
In the case of `Nc1ccc(-c2ccc3ccccc3n2)cc1`, the inhibition is reported as 54.7% (active).
`C=CCc1cccc(/C=N/NC(=O)CN2CCN(Cc3ccccc3)CC2)c1O` was tested, and the inhibition was 1.7% (active).
`O=C(c1ccc(F)cc1)C1CCN(CCn2c(=O)[nH]c3ccccc3c2=O)CC1` showed an inhibition of -10.7%.
For `CN(C)c1cc2c(Nc3ccc4c(cnn4Cc4ccccc4)c3)ncnc2cn1`, the inhibition was 15.4% (active).
With `NC(=O)CNCCC(c1ccccc1)c1ccccc1` the inhibition was 1.3% (active).
`CCCCCC(O)CCCC(=O)O` (centres undefined) was tested, and the inhibition was -0.3%.
For `CCN1C(=O)C=CC1=O`, the inhibition was 12.3% (active).
In the case of `Nc1cc(=O)[nH]c(N)n1`, the inhibition is reported as 11.6% (active).
`Cn1cc(C(F)(F)F)nc1-c1ccc(OCC(O)CNCCOc2ccc(O)c(C(N)=O)c2)cc1` (centres undefined) was tested, and the inhibition was 45.1% (active).
`C[C@]12CCC(=O)C=C1CC[C@@H]1[C@@H]2C(=O)C[C@@]2(C)[C@H]1CC[C@]2(O)C(=O)CO` gave an inhibition of -1.4%.
With `Cn1cnc([N+](=O)[O-])c1Sc1ncnc2nc[nH]c12` the inhibition was 19.5% (active).
`O=C(O)C1=CC(=C(c2ccc(O)c(C(=O)O)c2)c2ccc(O)c(C(=O)O)c2)C=CC1=O` was tested, and the inhibition was 42.3% (active).
For `O=C(O)[C@H]1NCCC[C@H]1C(=O)O`, the inhibition was -4.7%.
`S=C([S-])OC1CC2C[C+]1C1CCCC21` (centres undefined) was tested, and the inhibition was 1.4% (active).
For `NCCCC(=O)O`, the inhibition was 25.9% (active).
With `CCOC(=O)C1=C(C)NC(C)=C(C(=O)OC)C1c1cccc(Cl)c1Cl` (centres undefined) the inhibition was 6.3% (active).
With `COC(=O)C1=C(C)NC(C)=C(C(=O)OC(C)(C)CN(C)CCC(c2ccccc2)c2ccccc2)C1c1cccc([N+](=O)[O-])c1` (centres undefined) the inhibition was 21.8% (active).
For `c1ccc2nc(C3=NCCN3)ccc2c1`, the inhibition was -4.5%.
For `CN(C)CCCc1cc(C(=O)Nc2ccc(-c3ccncc3)cc2)ccc1O`, the inhibition was 14.6% (active).
For `O=C1CC2(CCCC2)CC(=O)N1CCCCN1CCN(c2ncccn2)CC1`, the inhibition was -6.6%.
In the case of `O=C(O)c1cc([N+](=O)[O-])ccc1NCCCc1ccccc1`, the inhibition is reported as 84.4% (active).
In the case of `CNC(=O)c1cc2c(cn1)[nH]c1ccccc12`, the inhibition is reported as 4.2% (active).
For `Clc1ccc2c(c1)N=C(N1CCNCC1)c1ccccc1N2`, the inhibition was 69.5% (active).
With `Cc1ccc(O)c(N=Nc2ccccc2)n1` the inhibition was 30.2% (active).
With `CCCCCCCC/C=C\CCCCCCCC(=O)NCCO` the inhibition was 0.4% (active).
